Consider eight compounds from PubChem BioAssay (NCI).

This is part of a sample that, as a whole, favours compounds with a hit. Of some 83,000 tested, about 20% had one in any assay.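 Activity criterion: percent growth below 10, measured after cells in 96-well plates were exposed to a single compound concentration for 48 hours.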 Unmarked numbers belong to inactive results. Calls of active or inactive are those of the source.

Some test systems named below: DU-145 prostate; K-562 leukemia; MALME-3M melanoma; MDA-MB-231 breast; RXF 393 renal; SF-268 CNS; SF-539 CNS; UACC-257 melanoma; M14 melanoma; HCT-15 colon; HT29 colon; SNB-75 CNS; SNB-19 CNS; U251 CNS; PC-3 prostate; SK-MEL-5 melanoma; UACC-62 melanoma; LOX IMVI melanoma; SK-MEL-28 melanoma.
Holding throughout (test): NCI-60 one-dose screen, 48 h (100 = growth as untreated, 0 = no growth, -100 = all killed)
Holding throughout (details): 10 µM unless noted

In the case of `C/C(=C\C(=N\N=C(N)N)c1ccc(Cl)cc1)c1ccc(Cl)cc1`, the growth in the experiment with DU-145 prostate was -91.4% (active); in the experiment on K-562 leukemia, -51.7% (active); in the experiment on MALME-3M melanoma, -64.6% (active); in the experiment with MDA-MB-231 breast it was -73.1% (active); with RXF 393 renal it was -95.8% (active); with SF-268 CNS, -89.2% (active). The growth was -73.7% (active) in the experiment with SF-539 CNS; -72.5% (active) with UACC-257 melanoma; -79.7% (active) in the experiment on M14 melanoma; -69.5% (active) in the experiment on HCT-15 colon; -70.1% (active) with HT29 colon; -82.9% (active) in the experiment with SNB-75 CNS. Also, the growth with SNB-19 CNS is -79.8% (active); in the experiment with U251 CNS it was -93% (active); in the experiment with PC-3 prostate it was -80% (active); with SK-MEL-5 melanoma, -98.7% (active); with UACC-62 melanoma, -87.3% (active); with LOX IMVI melanoma, -59.1% (active). Further, the growth in the experiment on SK-MEL-28 melanoma is -81% (active).
Turning to `CCCCCCCCCCCCCCCCS(=O)(=O)Nc1cc(C(=O)NN)cc(C(=O)NN)c1`, the growth in the experiment with DU-145 prostate is 81%; in the experiment with K-562 leukemia it was 33.9%; with MALME-3M melanoma it was 85.4%; in the experiment with MDA-MB-231 breast it was 58.2%; in the experiment with RXF 393 renal, 94.3%; with SF-268 CNS, 43.4%. For the same compound, the growth was 63.7% with SF-539 CNS; 107% with UACC-257 melanoma; 88% with M14 melanoma; 50.5% with HCT-15 colon; 88% in the experiment with HT29 colon; 94.3% with SNB-75 CNS. The growth in the experiment on SNB-19 CNS is 52.2%; with U251 CNS it was 47.9%; in the experiment with PC-3 prostate it was 38.8%; in the experiment on SK-MEL-5 melanoma it was 73.7%; in the experiment with UACC-62 melanoma it was 70.3%; with LOX IMVI melanoma it was 70%. In addition, the growth in the experiment on SK-MEL-28 melanoma was 91.9%.
For the compound `COc1ccc(-c2nc3ccc(Cc4ccc5nc(-c6ccc(OC)cc6)[nH]c5c4)cc3[nH]2)cc1`, the growth is 64.6% with DU-145 prostate; 13.4% in the experiment on K-562 leukemia; -13.1% (active) in the experiment on MALME-3M melanoma; 17.3% in the experiment with MDA-MB-231 breast; 93.9% in the experiment on RXF 393 renal; 6.83% (active) in the experiment with SF-268 CNS. The growth in the experiment with SF-539 CNS was 56.6%; with UACC-257 melanoma, -20% (active); in the experiment on M14 melanoma, 40.1%; in the experiment with HCT-15 colon, 77.1%; in the experiment with HT29 colon, 44.2%; in the experiment on SNB-75 CNS it was 92.9%. In addition, the growth in the experiment with SNB-19 CNS is 49%; in the experiment on U251 CNS, 16.9%; in the experiment with PC-3 prostate, 43.3%; in the experiment on SK-MEL-5 melanoma, 13.5%; in the experiment with UACC-62 melanoma, 38.2%; in the experiment with LOX IMVI melanoma, 15.7%. In addition, the growth with SK-MEL-28 melanoma was 82.3%.
For `O=C1C2=C(C(=O)c3c(O)ccc(O)c31)N(c1ccc(N3CCOCC3)nc1)Cc1ccccc1O2`, the growth in the experiment on DU-145 prostate is -98% (active); in the experiment on K-562 leukemia, -17.5% (active); in the experiment on MALME-3M melanoma it was -91.6% (active); in the experiment with MDA-MB-231 breast, -89.6% (active); in the experiment with RXF 393 renal, -92.1% (active); with SF-268 CNS, -42.5% (active). Besides, the growth is -72.1% (active) in the experiment on SF-539 CNS; -92% (active) in the experiment on UACC-257 melanoma; -89.3% (active) in the experiment with M14 melanoma; -77.4% (active) with HCT-15 colon; -47.7% (active) in the experiment with HT29 colon; -19.8% (active) with SNB-75 CNS. In addition, the growth in the experiment with SNB-19 CNS was 12.2%; with U251 CNS, 0.735% (active); in the experiment on PC-3 prostate, 1.08% (active); with SK-MEL-5 melanoma it was -75% (active); with UACC-62 melanoma it was -66.7% (active); with LOX IMVI melanoma it was -66.8% (active). In the experiment on SK-MEL-28 melanoma, the growth is -77% (active).
Turning to `C=CC[C@]1(O)CC[C@H]2[C@@H]3CCc4cc(O)ccc4[C@H]3CC[C@@]21C`, the growth in the experiment with DU-145 prostate is 102%; in the experiment on K-562 leukemia it was 56%; in the experiment with MALME-3M melanoma it was 93.3%; in the experiment on MDA-MB-231 breast, 99.6%; with RXF 393 renal, 102%; with SF-268 CNS, 97.1%. In addition, the growth with SF-539 CNS was 105%; with UACC-257 melanoma, 102%; in the experiment on M14 melanoma, 94.3%; in the experiment on HCT-15 colon, 81.4%; in the experiment on HT29 colon, 91.2%; with SNB-75 CNS, 75.7%. The growth was 94.4% in the experiment on SNB-19 CNS; 93.4% with U251 CNS; 85.6% with PC-3 prostate; 99.6% with SK-MEL-5 melanoma; 89.4% with UACC-62 melanoma; 92.6% in the experiment on LOX IMVI melanoma. In the experiment with SK-MEL-28 melanoma, the growth was 101%.
Regarding `CN(C)c1ccc(N2Cc3ccccc3OC3=C2C(=O)c2c(O)ccc(O)c2C3=O)cn1`, the growth with DU-145 prostate is -97.3% (active); in the experiment on K-562 leukemia, -20.8% (active); in the experiment on MALME-3M melanoma it was -76.9% (active); in the experiment with MDA-MB-231 breast, -93.6% (active); in the experiment on RXF 393 renal it was -87% (active); in the experiment on SF-268 CNS it was -32.5% (active). The growth in the experiment on SF-539 CNS was -63% (active); in the experiment with UACC-257 melanoma it was -89.9% (active); in the experiment with M14 melanoma, -88.6% (active); in the experiment on HCT-15 colon it was -64.4% (active); in the experiment on HT29 colon it was -50.8% (active); with SNB-75 CNS it was 0.378% (active). Moreover, the growth was 6.23% (active) with SNB-19 CNS; -15.7% (active) in the experiment on U251 CNS; -4.29% (active) in the experiment on PC-3 prostate; -81.3% (active) with SK-MEL-5 melanoma; -87.4% (active) with UACC-62 melanoma; -68.1% (active) in the experiment on LOX IMVI melanoma. In the experiment on SK-MEL-28 melanoma, the growth was -82.8% (active).
`CCCN(CCC)CC(O)COc1ccccc1C(=O)Nc1ccccc1` (configuration not stated): the growth was 96.8% with DU-145 prostate; 22.3% in the experiment with K-562 leukemia; 62% in the experiment with MALME-3M melanoma; 96.5% in the experiment with MDA-MB-231 breast; 52.5% in the experiment with RXF 393 renal; 73.8% with SF-268 CNS. Also, the growth was 77.3% with SF-539 CNS; 61.5% with UACC-257 melanoma; 69.3% in the experiment on M14 melanoma; 72.8% in the experiment with HCT-15 colon; 71.3% in the experiment on HT29 colon; 56.2% in the experiment on SNB-75 CNS. For the same compound, the growth in the experiment on SNB-19 CNS is 94.6%; in the experiment with U251 CNS it was 60.4%; in the experiment with PC-3 prostate, 70.2%; with SK-MEL-5 melanoma, 53.3%; with UACC-62 melanoma, 48.1%; in the experiment on LOX IMVI melanoma, 56.8%. Besides, the growth in the experiment with SK-MEL-28 melanoma is 65.2%.
With `Cc1ccc(N2C3c4ccccc4N(S(=O)(=O)c4ccc(C)cc4)C2c2ccccc2N3S(=O)(=O)c2ccc(C)cc2)cc1`, the growth is 104% in the experiment on DU-145 prostate; 90.4% in the experiment with K-562 leukemia; 97.9% with MALME-3M melanoma; 94.3% in the experiment on MDA-MB-231 breast; 121% with RXF 393 renal; 107% in the experiment on SF-268 CNS. Moreover, the growth in the experiment with SF-539 CNS was 95.4%; with UACC-257 melanoma it was 102%; with M14 melanoma, 110%; with HCT-15 colon, 94.9%; in the experiment on HT29 colon, 101%; in the experiment on SNB-75 CNS, 89.5%. Moreover, the growth with SNB-19 CNS was 111%; with U251 CNS, 91.8%; in the experiment on PC-3 prostate, 90.4%; with SK-MEL-5 melanoma, 103%; with UACC-62 melanoma, 99.6%; in the experiment on LOX IMVI melanoma, 98.7%. In addition, the growth in the experiment on SK-MEL-28 melanoma is 99.3%.
